PBM binding z-score data for 40 sequences are collected here from the supplement of paper PMC6555819.

One assay has as its system RXRa homodimer (NR concentration 180 nM). Put plainly: PBM binding z-score (relative to random genomic background probes); higher = stronger binding; sequences stand for … in GC…GCGATTGACAGCGTAGAATGAAGG
In a few lines: (§1)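 The probes on custom Agilent 4×180K protein-binding microarrays were double-stranded, with 34-nt variable regions bearing direct-repeat seeds, single-nucleotide variants, half-site ablations and random human genomic background sequences. Incubation lasted 1 h with ligand-free nuclear receptor dimers in PBS pH 7.4, 2% milk, 0.02% Triton X-100, 1 mM DTT, 0.2 mg/mL BSA and 0.4 mg/ml salmon testes DNA. Antibodies against each partner (one per run) detected bound dimers, and fluorescence scans were regression-normalized. Binding z-scores take the random background probes as reference.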
Take ACTAGCAGGCCACGGGTCACTCAAGATTAGTCCG: the PBM binding z-score came out at 2.18.

CCGACTGGGGCAAAGGTGACCATACTCAGTACGA: the PBM binding z-score is 2.04.

TGAATGAGGCTAAAGATCAGGGAACGTGGCGTCG had a PBM binding z-score of 0.184.

The sequence TCTTGCAGATCAACAGGAGGTTAAGAAAGATCGA yielded a PBM binding z-score of 0.749.

TAGCCTAGGTCACGCGGGCCAGTATAGTGTCGGC registered a PBM binding z-score of 4.2.

GATACAGGGTCAAGGCCAGAGTGCGCGTATTGAT returned a PBM binding z-score of 5.94.

TCATAGAGGTAAATGCTAGGTGAAAGTCCGATCT: the PBM binding z-score was 0.849.

With TCTCGGAGGATACGAAAGGTCAGAGCTCGACATC, the PBM binding z-score was 4.38.

As to ATACCAAGGTGATCGTGAGGTAGTTGATACTAAC, the PBM binding z-score was determined as 0.329.

For the sequence ATCTCTAGGCAAGACTCAGTTCAGTGAAGAACGC, the PBM binding z-score was -0.365.

In the case of GTACCAAGGTGAGTAGGTCGTTGATGAGTAGGCG, the PBM binding z-score was found to be 0.551.

Take CCTCGGAGGACAACAGGAGGTCAGAGCGGCCAGA: the PBM binding z-score came out at 2.11.

Regarding TCTGGTAGATCAATAGAGGTTAAGAAAGTGCGCT, the PBM binding z-score was 1.48.

Sequence GCGACTGGGGCAAAGCAGGTTACAATAAGGTTGG displayed a PBM binding z-score of 0.668.

In turn, CCGACTGGGGCATAAGGTTACCACAAGCCAGCCC had a PBM binding z-score of 1.32.

Take ATATGTAGGTTAAGGGTCATACAGGTTGGTTCGC: the PBM binding z-score came to 6.23.

Regarding ACTATTAGTTGACTAAGGGCAACCGATACGACGC, the PBM binding z-score was 0.794.

Regarding TCTTGTAGATCAACACGAGGTTAAGAAAGATCGA, the PBM binding z-score is 1.07.

As for TCGAGTAGCTTAGGGGCATTCAGAATGGCGTCGA, the PBM binding z-score turned out to be 0.216.

Take TCAATGAGGTTATAAGATCAGGGAACGTTGCAAA: the PBM binding z-score worked out at 2.19.

With CCTACTGGGCCACGAAAGGTCATTGTTTCAGTGA, the PBM binding z-score was found to be 5.09.

In the case of GATACAGGGCCAGCTAGAGGCCAGAGTATGGAAA, the PBM binding z-score was -0.349.

GCTATTAGTTGAAAGGGCAACCTAATGATTCTCG had a PBM binding z-score of 1.24.

With ATATGTAGGTTATCGGGTCATTCAGTTTGCGCAT, the PBM binding z-score came out at 3.47.

CGTCCAAGGTCAGAGCGGTCAGTGAATGCCGAGT displayed a PBM binding z-score of 3.84.

In the case of TTACCAAGGTGAGCTGAGGTCGTTGTTCCAACTC, the PBM binding z-score is 1.42.

CCAGCCAGGTGAGAAGGTAACTCAGCCTCGATTA had a PBM binding z-score of 0.0434.

In the case of CCTAGCAGGCCAATCTGGCTCACTCAAGGCTTGA, the PBM binding z-score was -0.743.

CTTTACGGGTCACTCCAGGTTATAGCATCGGAGT yielded a PBM binding z-score of 4.54.

The sequence CAAACTCGGTCACGAAAGGTCAAAGTCGAATGAC displayed a PBM binding z-score of 7.26.

In turn, CTCGAAAAGTCGGTTGAGGTGAGTATACGGATAA came in with a PBM binding z-score of 0.212.

The sequence CGGCCAAGGTCAGAGAGGTCAGTGAATGCCGAGT returned a PBM binding z-score of 6.21.

Consider CCTACTGGGCCAAGGTGATTGATCAGTCAAAGCA, for which the PBM binding z-score is -0.57.

TATACAGGGTCAAAGGCCAGACTACGAATGTCGA gave a PBM binding z-score of 6.99.

Turning to ATAATGAGGTTATTAAGATCAGGGAATTGCGGTC, the PBM binding z-score worked out at 1.88.

As for GCTGCTAGGTAAACTGATGGTCAGCTAAAGCTCG, the PBM binding z-score is -0.342.

Turning to AGAATGAGGTTATTAAGACCAGGGAATTGCGGTC, the PBM binding z-score was 1.91.

Sequence ATCTCCAGGTAAGACTCAGTTCAGTGAAGAACGC gave a PBM binding z-score of 0.366.

Regarding CCAGACAGGTGAAAGGTAATTCAGTCTGGTACGC, the PBM binding z-score was determined as 1.68.

The sequence CTAACTAGGTCAAGAGGTCAAAGTCCGCTTCCCG had a PBM binding z-score of 8.23.

A further assay relates to THRa:RXRa (NR concentration 90 nM, RXRa partner concentration 90 nM). Described as above. In a few lines: as §1
On to ACTAGCAGGCCACGGGTCACTCAAGATTAGTCCG, for which the PBM binding z-score amounted to 1.85.

Sequence CCGACTGGGGCAAAGGTGACCATACTCAGTACGA had a PBM binding z-score of 0.896.

Regarding TGAATGAGGCTAAAGATCAGGGAACGTGGCGTCG, the PBM binding z-score is 0.0902.

The sequence TCTTGCAGATCAACAGGAGGTTAAGAAAGATCGA showed a PBM binding z-score of 0.859.

Consider TAGCCTAGGTCACGCGGGCCAGTATAGTGTCGGC, for which the PBM binding z-score was 3.74.

Take GATACAGGGTCAAGGCCAGAGTGCGCGTATTGAT: the PBM binding z-score worked out at 3.42.

As to TCATAGAGGTAAATGCTAGGTGAAAGTCCGATCT, the PBM binding z-score was determined as 1.94.

Consider TCTCGGAGGATACGAAAGGTCAGAGCTCGACATC, for which the PBM binding z-score is 2.98.

Sequence ATACCAAGGTGATCGTGAGGTAGTTGATACTAAC yielded a PBM binding z-score of 1.5.

In turn, ATCTCTAGGCAAGACTCAGTTCAGTGAAGAACGC had a PBM binding z-score of 0.205.

In the case of GTACCAAGGTGAGTAGGTCGTTGATGAGTAGGCG, the PBM binding z-score is 0.995.

As to CCTCGGAGGACAACAGGAGGTCAGAGCGGCCAGA, the PBM binding z-score was found to be 2.87.

Consider TCTGGTAGATCAATAGAGGTTAAGAAAGTGCGCT, for which the PBM binding z-score is 2.22.

Sequence GCGACTGGGGCAAAGCAGGTTACAATAAGGTTGG showed a PBM binding z-score of 3.11.

CCGACTGGGGCATAAGGTTACCACAAGCCAGCCC returned a PBM binding z-score of 2.04.

As for ATATGTAGGTTAAGGGTCATACAGGTTGGTTCGC, the PBM binding z-score worked out at 3.48.

Turning to ACTATTAGTTGACTAAGGGCAACCGATACGACGC, the PBM binding z-score stood at 1.72.

For the sequence TCTTGTAGATCAACACGAGGTTAAGAAAGATCGA, the PBM binding z-score came out at 1.57.

For TCGAGTAGCTTAGGGGCATTCAGAATGGCGTCGA, the PBM binding z-score amounted to 0.657.

As to TCAATGAGGTTATAAGATCAGGGAACGTTGCAAA, the PBM binding z-score was found to be 1.84.

CCTACTGGGCCACGAAAGGTCATTGTTTCAGTGA yielded a PBM binding z-score of 3.94.

In turn, GATACAGGGCCAGCTAGAGGCCAGAGTATGGAAA displayed a PBM binding z-score of -0.394.

Take GCTATTAGTTGAAAGGGCAACCTAATGATTCTCG: the PBM binding z-score was found to be 0.901.

Sequence ATATGTAGGTTATCGGGTCATTCAGTTTGCGCAT had a PBM binding z-score of 3.23.

As for CGTCCAAGGTCAGAGCGGTCAGTGAATGCCGAGT, the PBM binding z-score is 3.6.

In the case of TTACCAAGGTGAGCTGAGGTCGTTGTTCCAACTC, the PBM binding z-score turned out to be 4.75.

Take CCAGCCAGGTGAGAAGGTAACTCAGCCTCGATTA: the PBM binding z-score came out at 0.621.

Sequence CCTAGCAGGCCAATCTGGCTCACTCAAGGCTTGA registered a PBM binding z-score of -0.627.

For the sequence CTTTACGGGTCACTCCAGGTTATAGCATCGGAGT, the PBM binding z-score came out at 5.08.

CAAACTCGGTCACGAAAGGTCAAAGTCGAATGAC: the PBM binding z-score turned out to be 4.47.

As to CTCGAAAAGTCGGTTGAGGTGAGTATACGGATAA, the PBM binding z-score was determined as 3.57.

For CGGCCAAGGTCAGAGAGGTCAGTGAATGCCGAGT, the PBM binding z-score worked out at 4.17.

CCTACTGGGCCAAGGTGATTGATCAGTCAAAGCA displayed a PBM binding z-score of 0.355.

TATACAGGGTCAAAGGCCAGACTACGAATGTCGA displayed a PBM binding z-score of 3.6.

In turn, ATAATGAGGTTATTAAGATCAGGGAATTGCGGTC had a PBM binding z-score of 2.3.

GCTGCTAGGTAAACTGATGGTCAGCTAAAGCTCG registered a PBM binding z-score of -0.142.

Sequence AGAATGAGGTTATTAAGACCAGGGAATTGCGGTC returned a PBM binding z-score of 2.17.

ATCTCCAGGTAAGACTCAGTTCAGTGAAGAACGC displayed a PBM binding z-score of 1.1.

CCAGACAGGTGAAAGGTAATTCAGTCTGGTACGC: the PBM binding z-score is 0.696.

CTAACTAGGTCAAGAGGTCAAAGTCCGCTTCCCG registered a PBM binding z-score of 4.27.
